PubChem BioAssay AID1851 (National Center for Advancing Translational Sciences (NCATS), 2009)
Out of some 16,000 compounds screened, about 4,000 (25%) were called active. Inconclusive results (about 26%) are left out. These entries were drawn from the full list. Values without a mark were called inactive. The call rests on the fitted dose curve; in most records, active means well fitted curve in the direction sought with a large enough effect; inconclusive means small, poorly fitted or top-dose-only effect, or effect the other way; inactive means no such curve, though single readings can be large or run the other way.

The compounds below were run against Cytochrome P450 2C9 (Homo sapiens) (UniProt P11712) (assay: Cytochrome panel assay with activity outcomes). Settings: recombinant CYP, pro-luciferin dealkylation, luminescence, p450-cyp2c9; series mostly up to 57.1 µM; activity, negative = inhibition: at the top concentration.
Chain of Cytochrome P450 2C9 (Homo sapiens) (P11712 whole entry, looked up): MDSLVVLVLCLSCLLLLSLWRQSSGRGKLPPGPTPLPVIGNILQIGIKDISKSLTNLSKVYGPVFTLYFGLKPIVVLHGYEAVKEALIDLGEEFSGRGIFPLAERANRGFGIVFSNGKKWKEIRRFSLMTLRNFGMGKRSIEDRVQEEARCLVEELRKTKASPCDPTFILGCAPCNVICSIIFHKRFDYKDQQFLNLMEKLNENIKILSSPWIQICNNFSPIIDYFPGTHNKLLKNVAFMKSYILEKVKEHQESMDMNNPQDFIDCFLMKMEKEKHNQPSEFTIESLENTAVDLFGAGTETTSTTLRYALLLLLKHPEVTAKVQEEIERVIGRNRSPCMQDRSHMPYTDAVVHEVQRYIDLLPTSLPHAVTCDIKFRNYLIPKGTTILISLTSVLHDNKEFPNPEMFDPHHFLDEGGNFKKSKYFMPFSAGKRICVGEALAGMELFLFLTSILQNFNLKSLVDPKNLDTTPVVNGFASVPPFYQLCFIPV
On the % scale 0 is the no-effect control and ±100 the full control effect.

Row | SMILES | AC50 | activity, negative = inhibition
1 | CC(=O)COC(=O)CCc1nc2ccccc2[nH]c1=O |  | -22.1%
2 | CCN(c1ccccc1)c1cc(NC)[n+](C)c(C)n1 |  | 5.78%
3 | CO[C@H]1COC(=O)[C@H]2CCCN2C(=O)[C@@H](C)COC(=O)C/C=C\[C@@H]1C |  | 7.11% [at 11.4 µM]
4 | CN(C)c1ccc(-c2nc(N3CCNCC3)c3ccccc3n2)cc1 |  | 0.369% [at 2.29 µM]
5 | CC(=O)N(O)CCCCCNC(=O)CCC(=O)N(O)CCCCCNC(=O)CCC(=O)N(O)CCCCCN |  | -3.39% [at 25.6 µM]
6 | O=[N+]([O-])c1ccc(C2CCCC/C2=N\OCc2cccc(F)c2)c([N+](=O)[O-])c1 (configuration not stated) | 7.94 µM (active) | 
7 | c1ccc2cc(C3=NCCN3)ncc2c1 |  | -10.6%
8 | O=c1[nH][nH]c(C(F)(F)F)c1C=Nc1ccccc1 |  | -29.1%
9 | CN(C)c1ncc2nc(CCc3ccccc3)c(=O)n(CCc3ccccc3)c2n1 | 12.6 µM (active) | 
10 | Cn1cccc1C(=O)N1CCC2(CC1)CN(c1ccncc1)C2 | 5.01 µM (active) | 
11 | N#CCSc1nc2cc(C(=O)N3CCCC3)ccc2c(=O)n1Cc1ccccc1 | 3.98 µM (active) | 
12 | CCCNC(=O)OC[C@@H]1O[C@H](CCO/N=C(\C)CCN2CCc3nc(CC)c(CC)cc3C2)C=C[C@@H]1Oc1ccc(OC)cc1 |  | -21.2% [at 11.4 µM]
13 | CCNc1ncc2nc(-c3ccc(Cl)cc3)c(=O)n(Cc3ccc(F)cc3)c2n1 |  | 16.8%
14 | CC12c3ccccc3C(c3ccccc31)C1C(=O)N(Cc3cccnc3)C(=O)C12 (configuration not stated) | 11.2 µM (active) | 
15 | CCOc1cc(/C=C2/NC(=O)N(CC(=O)Nc3cccc(C)c3)C2=O)ccc1OC |  | -14.1%
16 | O=C(O)c1nn(-c2ccccc2)nc1-c1nn(-c2ccccc2)nc1C(=O)O |  | -0.0182%
17 | COc1cccc(Cn2c(=O)c(-c3ccc(Cl)cc3)nc3cnc(N4CCNCC4)nc32)c1 | 12.6 µM (active) | 
18 | NCCNc1ncnc2ccc(Cl)cc12 |  | 6.44% [at 11.4 µM]
19 | CC(C)N(CC(=O)O)CC(=O)O |  | -8.23% [at 11.4 µM]

Row | SMILES | AC50 | activity, negative = inhibition
20 | CCN(CC)c1ccc(NC(=O)CSc2nnc3nc(C)cc(C)n23)cc1 |  | -15.7%
21 | Cc1cc2c(c(=O)o1)[C@H](O)[C@H]1O[C@@H]1C2=O |  | 10.8% [at 11.4 µM]
22 | CC(=O)/C(=N\N=C(N)N)c1ccccc1 |  | 11.7% [at 11.4 µM]
23 | Cn1c(=O)c2[nH]c(COCc3nc4c([nH]3)c(=O)n(C)c(=O)n4C)nc2n(C)c1=O |  | 7.37% [at 11.4 µM]
24 | O=C(Oc1ccccc1)N1CCC2(CC1)CCN(c1cccc(-c3ccccc3)c1)CC2 |  | -2.21%
25 | O=C(c1ccccc1)N1CCSC1=S |  | -13.1%
26 | Cc1[nH]c2ccccc2c1C(c1ccccn1)N1CCC(C)CC1 (configuration not stated) |  | -1.22%
27 | COc1ccccc1-c1nc(NCc2ccccc2)c2ccccc2n1 |  | 16.9% [at 2.29 µM]
28 | CSC1=N/C(=C\c2ccc3c(c2)OCO3)C(=O)S1 |  | -17.8%
29 | COc1ccc(-n2c(=O)[nH]cc(C(=O)Nc3ccc4c(c3)OCCO4)c2=O)cc1 | 7.08 µM (active) | 
30 | Cc1noc(C)c1C(=O)N1CCC[C@@]2(CCN(C(=O)NC(C)C)C2)C1 |  | -5.38%
31 | c1ccc(C(c2ccccc2)N2CCCC3(CCNCC3)C2)cc1 |  | -17.7%
32 | COc1ccccc1CN1CCCC2(CCN(C(=O)c3c(C)noc3C)CC2)C1 |  | 4.46%
33 | CCN(CC)C(=O)CSc1nnc(C2CCCCC2)o1 |  | 7.48%
34 | O=C1c2c(O)cc(O)cc2O[C@@H](c2ccc(O)c(O)c2)[C@H]1O |  | -23.7%
35 | COc1ccc(NC(=O)N2CCCC3(CCN(C(=O)c4cccn4C)CC3)C2)cc1 |  | 6.73%
36 | CCOC(=O)CC(=O)CSc1nc(-c2cccnc2)cc(C)c1C#N | 1.26 µM (active) | 
37 | COc1ccc(C(C(=O)NC2CCCC2)N(Cc2ccc(F)cc2)C(=O)c2ccn[nH]2)cc1OC (configuration not stated) |  | -29.6%
38 | CCOC(=O)N1CCN(c2c(-c3ccccc3)c3cc(Cl)ccc3[nH]c2=O)CC1 | 1.26 µM (active) | 

Row | SMILES | AC50 | activity, negative = inhibition
39 | CNc1ncncc1-c1ccccc1C |  | -4.77% [at 2.29 µM]
40 | CCOC(=O)N1CCN(S(=O)(=O)c2ccc(C(=O)Nc3ccc(F)cc3F)cc2)CC1 | 15.8 µM (active) | 
41 | Cc1nc2c(c(-c3ccccc3)c1C#N)C(=O)c1ccccc1-2 | 0.447 µM (active) | 
42 | COC(=O)N1CCC2(CC1)CN(c1ccc(-c3ccccc3)cc1)C2 |  | -19.7%
43 | O=S(=O)(NCCNC/C=C\c1ccc(Br)cc1)c1cccc2cnccc12 |  | -8.85%
44 | CN1CCN(c2ncc3nc(-c4ccccc4)c(=O)n(Cc4ccc(F)cc4)c3n2)CC1 |  | -26.1%
45 | Nc1nc(N)c(N=Nc2ccc(C(=O)O)c(O)c2)c(N)n1 |  | -6.7% [at 11.4 µM]
46 | CC(C)[C@H](NC(=O)OC(C)(C)C)[C@@H](O)CC(=O)OC(C)(C)C |  | 20.6% [at 11.4 µM]
47 | O=C(c1ccccc1)c1nn(-c2ccccc2)c(=O)cc1C(F)(F)F | 10 µM (active) | 
48 | CC1CC2(CCCCC2)N2C(=O)C(=O)c3cccc1c32 (configuration not stated) | 5.01 µM (active) | 
49 | Cc1ccc(-c2n[nH]c(=S)n2/N=C/c2cccn2C)cc1 | 12.6 µM (active) | 
50 | CC(=O)N1CCC[C@@]2(CCN(c3ncccn3)C2)C1 |  | 10.6%
51 | C/C(=N\NC(=O)CC1N=C(Cc2ccccc2)NNC1=O)c1ccc(Cl)cc1Cl (configuration not stated) |  | -30%
52 | COc1cccc(-n2ccnc2SCC(=O)Nc2nccs2)c1 | 11.2 µM (active) | 
53 | COc1ccccc1CCn1c(=O)c(-c2ccc(F)cc2)nc2cncnc21 | 3.98 µM (active) | 
54 | Nc1cc(Cl)nc(N/N=C/c2ccccc2[N+](=O)[O-])n1 |  | 15.6%
55 | NC(=O)/C(=N\O)c1ccccc1 |  | -1.79%
56 | COc1ccc(C(=O)NC(=S)NC(C)C)cc1Br |  | -42.8%
57 | CCOc1cc(CN2CCN(c3ccc(C(C)=O)cc3)CC2)ccc1OC |  | -29%
